Test results as given in PubChem BioAssay AID1347418 (Sanford-Burnham Center for Chemical Genomics, 2020).
Among all 1,300 compounds or so, about 750 (58%) were called active. Some of the results follow.

Target: Sulfhydryl oxidase 1 (Homo sapiens) (UniProt O00391)
Assay: QSOX1 enzyme inhibitors, primary screen, biochemical, ROS-Glo H2O2 luminescence, HTS (AID 1347418)
Settings: recombinant QSOX1, ROS-Glo H2O2 luminescence; at 12.5 µM; active compounds read high; active = any value above zero

Chain of Sulfhydryl oxidase 1 (Homo sapiens) (O00391 whole entry, looked up): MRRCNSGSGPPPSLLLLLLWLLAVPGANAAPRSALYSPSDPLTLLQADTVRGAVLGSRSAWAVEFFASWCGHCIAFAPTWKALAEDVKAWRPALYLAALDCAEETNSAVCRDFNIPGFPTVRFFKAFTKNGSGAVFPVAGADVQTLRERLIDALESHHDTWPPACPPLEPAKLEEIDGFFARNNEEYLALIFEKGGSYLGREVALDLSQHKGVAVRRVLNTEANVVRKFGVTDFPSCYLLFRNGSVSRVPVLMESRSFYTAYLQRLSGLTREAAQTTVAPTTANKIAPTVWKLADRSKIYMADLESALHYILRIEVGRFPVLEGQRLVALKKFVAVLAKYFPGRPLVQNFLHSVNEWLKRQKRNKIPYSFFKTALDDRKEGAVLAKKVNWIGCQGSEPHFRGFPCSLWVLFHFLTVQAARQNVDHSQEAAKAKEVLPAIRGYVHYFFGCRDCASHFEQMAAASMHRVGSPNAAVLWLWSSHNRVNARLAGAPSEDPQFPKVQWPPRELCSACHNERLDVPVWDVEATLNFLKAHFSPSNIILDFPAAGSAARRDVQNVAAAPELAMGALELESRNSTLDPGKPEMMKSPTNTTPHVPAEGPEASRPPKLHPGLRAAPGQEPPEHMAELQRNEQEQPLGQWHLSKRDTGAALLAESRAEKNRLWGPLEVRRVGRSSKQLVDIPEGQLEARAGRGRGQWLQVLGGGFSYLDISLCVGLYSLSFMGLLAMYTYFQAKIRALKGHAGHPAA

Which inhibition does the source give for CN1CCc2cccc3c2C1Cc1ccc(O)c(O)c1-3 (configuration not stated) here?
The inhibition was 17.1% (active).

Which inhibition does the source give for OC[C@H]1O[C@@H](n2cnc3c(NC4CCCCC4)ncnc32)[C@H](O)[C@@H]1O here?
Its inhibition is 4.8% (active).

CC(C)Cc1ccc(C(C)C(=O)O)cc1 (configuration not stated) was tested. Which inhibition did it give?
The inhibition was 5.8% (active).

For NOCC(=O)O, which inhibition is on record?
The inhibition was -7.4% (inactive).

How did the inhibition turn out when O=C1CCC(N2C(=O)c3ccccc3C2=O)C(=O)N1 (configuration not stated) was run?
Its inhibition is -1.8% (inactive).

[N-]=[N+]=Nc1ccc(C(=O)CSC[C@H](NC(=O)CC[C@H](N)C(=O)O)C(=O)NCC(=O)O)cc1 was tested. Which inhibition did it give?
Its inhibition is 6.8% (active).

For O=C(CCc1ccc(O)cc1)c1c(O)cc(O)cc1O, which inhibition is on record?
The inhibition was 6.2% (active).

Which inhibition does the source give for CN1CCc2cc(Cl)c(O)cc2[C@@H](c2ccccc2)C1 here?
Its inhibition is 10.2% (active).

How did the inhibition turn out when Cc1cn[nH]c1 was run?
Its inhibition is 1.9% (active).

With NC(=O)c1ncn([C@@H]2O[C@H](CO)[C@@H](O)[C@H]2O)c1O as the molecule, how does the inhibition read?
The inhibition was -0.4% (inactive).

With CCCCCCCCCCCCCCCCCCNC(=O)OCC(COP(=O)([O-])OCC[n+]1ccsc1)OC (configuration not stated) as the molecule, how does the inhibition read?
The inhibition was -4.6% (inactive).

Which inhibition does the source give for CC(C)NCC(O)COc1cccc2[nH]ccc12 (configuration not stated) here?
Its inhibition is 1.4% (active).

CN(C)CCCN1c2ccccc2Sc2ccccc21 was tested. Which inhibition did it give?
Its inhibition is 46.3% (active).

NC(=O)NO was tested. Which inhibition did it give?
Its inhibition is -13.4% (inactive).

With Nc1cc(=O)[nH]c(N)n1 as the molecule, how does the inhibition read?
Its inhibition is 2% (active).

For CCSC(=N)N, which inhibition is on record?
Its inhibition is 0.7% (active).

For Nc1nc(N)c(N=O)c(OCC2CCCCC2)n1, which inhibition is on record?
Its inhibition is 20.8% (active).

CN=C(N)NCCC[C@H](N)C(=O)O was tested. Which inhibition did it give?
Its inhibition is -2.7% (inactive).

Nc1nnc(-c2cccc(Cl)c2Cl)c(N)n1 was tested. Which inhibition did it give?
Its inhibition is -3.6% (inactive).

Which inhibition does the source give for O=C1NC(=O)c2cc(Nc3ccccc3)c(Nc3ccccc3)cc21 here?
The inhibition was 44.9% (active).

For CN1C2CC(OC(=O)[C@H](CO)c3ccccc3)CC1C1OC12 (some centres not stated), which inhibition is on record?
The inhibition was -3.1% (inactive).

CN1C2CCC1CC(OC(=O)C(CO)c1ccccc1)C2 (configuration not stated) was tested. Which inhibition did it give?
Its inhibition is 3% (active).

For C=CCNc1ncnc2ccc(Br)cc12, which inhibition is on record?
The inhibition was -1.1% (inactive).

Nc1nc2ccc(Cl)cc2c2nc(-c3ccco3)nn12 was tested. Which inhibition did it give?
The inhibition was -0.2% (inactive).

With C[C@](N)(Cc1ccc(O)c(O)c1)C(=O)O as the molecule, how does the inhibition read?
The inhibition was 8.7% (active).

For Cc1cc2c(cc1Cl)N(C(=O)Nc1ccnc3ccccc13)CC2, which inhibition is on record?
The inhibition was 16.8% (active).

With CCn1cc(C(=O)O)c(=O)c2ccc(C)nc21 as the molecule, how does the inhibition read?
The inhibition was -5.8% (inactive).

O=C(O)c1ccccc1Nc1ccccc1 was tested. Which inhibition did it give?
The inhibition was 42.7% (active).

CC(C)(Oc1ccc(C2CC2(Cl)Cl)cc1)C(=O)O (configuration not stated) was tested. Which inhibition did it give?
Its inhibition is 2.5% (active).

How did the inhibition turn out when Cc1cnc(C(=O)NCCc2ccc(S(=O)(=O)NC(=O)NC3CCCCC3)cc2)cn1 was run?
Its inhibition is 5.4% (active).

How did the inhibition turn out when CSC(=N)N was run?
Its inhibition is -7.4% (inactive).

Which inhibition does the source give for CCOC(=O)N1CCC(=C2c3ccc(Cl)cc3CCc3cccnc32)CC1 here?
Its inhibition is -1.5% (inactive).

How did the inhibition turn out when C[C@]12CC[C@@H]3c4ccc(O)cc4CC[C@H]3[C@@H]1CC[C@@H]2O was run?
Its inhibition is 5.6% (active).

How did the inhibition turn out when O=c1[nH]c(=O)n([C@H]2C[C@H](O)[C@@H](CO)O2)cc1/C=C/Br was run?
The inhibition was -4% (inactive).

O=C1CCC(c2ccc(-n3ccnc3)cc2)=NN1 was tested. Which inhibition did it give?
Its inhibition is 6.6% (active).

Which inhibition does the source give for CC(C)C[C@H](NC(=O)C1OC1C(=O)O)C(=O)NCCCCN=C(N)N (some centres not stated) here?
Its inhibition is 10.1% (active).

How did the inhibition turn out when CC(=O)N[C@H]1[C@H]([C@H](O)[C@H](O)CO)OC(C(=O)O)=C[C@@H]1O was run?
The inhibition was 10.4% (active).

CCCCCC(O)c1cccc(OCc2ccc3ccccc3n2)c1 (configuration not stated) was tested. Which inhibition did it give?
Its inhibition is 2.8% (active).

OC(CN1CCN(c2cccc(Cl)c2)CC1)C(c1ccccc1)c1ccccc1 (configuration not stated) was tested. Which inhibition did it give?
Its inhibition is 5.1% (active).

Which inhibition does the source give for CC(C)NC[C@H](O)COc1cccc2[nH]ccc12 here?
The inhibition was -0.8% (inactive).

For O=C(CCCCCN1CCN(c2ccccc2-c2ccccc2)CC1)NC1CCCc2ccccc21 (configuration not stated), which inhibition is on record?
The inhibition was 2.4% (active).

How did the inhibition turn out when CCOC(=O)C1=C[C@]2(CC)CCCN3CCc4c(n1c1ccccc41)[C@@H]32 was run?
The inhibition was 0.9% (active).

Brc1ccc([C@H]2CN3CCSC3=N2)cc1 was tested. Which inhibition did it give?
The inhibition was 6.2% (active).

With CN(C)CCOC(c1ccccc1)c1ccccc1 as the molecule, how does the inhibition read?
Its inhibition is 4.3% (active).

How did the inhibition turn out when C#CCN1C(C)=C(C(=O)OC)C(c2cccc([N+](=O)[O-])c2)C(C(=O)OCC)=C1C (configuration not stated) was run?
Its inhibition is -3% (inactive).

With NC(=O)c1cccc(N)c1 as the molecule, how does the inhibition read?
Its inhibition is 2.2% (active).

Which inhibition does the source give for CC(=O)O[C@]1(C(C)=O)CC[C@H]2[C@@H]3C=C(Cl)C4=CC(=O)[C@@H]5C[C@@H]5[C@]4(C)[C@H]3CC[C@@]21C here?
Its inhibition is 6.1% (active).

How did the inhibition turn out when CN(C)CC/C=C1\c2ccccc2COc2ccccc21 was run?
Its inhibition is -3.1% (inactive).

How did the inhibition turn out when CCCCCCCCCCCCCCCC(=O)NCCO was run?
Its inhibition is -1.3% (inactive).

N[C@@H](CC(=O)O)C(=O)O was tested. Which inhibition did it give?
The inhibition was 4.2% (active).

How did the inhibition turn out when CCCCCCCCCC[Si](C)(C)CCC(=O)NC(Cc1ccc(C)cc1)c1ccccc1 (configuration not stated) was run?
Its inhibition is 0.6% (active).

With CNCCc1cnc(CCC(c2ccccc2)c2ccccc2)[nH]1 as the molecule, how does the inhibition read?
Its inhibition is -2.3% (inactive).

How did the inhibition turn out when Cc1[nH]c(=O)c(C#N)cc1-c1ccncc1 was run?
Its inhibition is -3.2% (inactive).

Ic1ccc(N2CCN(Cc3c[nH]c4ncccc34)CC2)cc1 was tested. Which inhibition did it give?
The inhibition was 15.6% (active).

With NC(N)=Nc1nc(CSCC/C(N)=N/S(N)(=O)=O)cs1 as the molecule, how does the inhibition read?
The inhibition was 0.1% (active).

Which inhibition does the source give for NCCCCCCCCCCN here?
Its inhibition is 0% (inactive).

With CN1CCCC1CCOC(C)(c1ccccc1)c1ccc(Cl)cc1 (configuration not stated) as the molecule, how does the inhibition read?
The inhibition was 0.6% (active).

Which inhibition does the source give for COc1cc(CNC(=O)CCCCCCC(C)C)ccc1O here?
Its inhibition is 7.6% (active).

CCn1cc(C(=O)O)c(=O)c2cc(F)c(N3CCNC(C)C3)c(F)c21 (configuration not stated) was tested. Which inhibition did it give?
The inhibition was -1.7% (inactive).

How did the inhibition turn out when Cc1ccc([N+](=O)[O-])cc1S(=O)(=O)N(C)C was run?
Its inhibition is 9.9% (active).

With O=C1N=C([O-])CN1/N=C/C1=C[C+]=C(c2ccc([N+](=O)[O-])cc2)O1 as the molecule, how does the inhibition read?
The inhibition was 3.6% (active).

For OCCN1CCN(CC/C=C2/c3ccccc3Sc3ccc(C(F)(F)F)cc32)CC1, which inhibition is on record?
Its inhibition is 0.6% (active).

CC(=O)N[C@H](C(=O)O)C(C)(C)SN=O was tested. Which inhibition did it give?
Its inhibition is -3.3% (inactive).

Which inhibition does the source give for CC(=O)[C@@]1(O)CC[C@H]2[C@@H]3CCC4=CC(=O)CC[C@]4(C)[C@H]3CC[C@@]21C here?
Its inhibition is -1% (inactive).

With S=C(Nc1ccccc1)Nc1nccs1 as the molecule, how does the inhibition read?
The inhibition was -0.6% (inactive).

How did the inhibition turn out when NO was run?
Its inhibition is -19.9% (inactive).

With NCCCNCCCCNCCCN as the molecule, how does the inhibition read?
The inhibition was -1.8% (inactive).
